Results as given in the supplement of paper PMC12067926.

Columns and labels:
Test in all cases: relative growth (AUC of 72 h growth curve relative to DMSO control, dAUC) (ratio); higher = more growth (less inhibition), active = hit call of the paper
Details in all cases: 20 µM;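 active = growth AUC significantly below the DMSO wells by Dunnett test; inactive = the rest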
[1] = test system: Prolinoborus 1 (Prolinoborus fasciculus)
Summary of the method: (§1)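 Isolates from Icelandic stream sediments and Silwood Park soil, along with whole sediment communities, were grown in Luria–Bertani medium to carrying capacity and diluted 1:100 into 96-well plates with each chemical at 20 µM (1% DMSO). A600 was measured hourly for 72 h, and values were averaged over three biological replicates. Relative growth (dAUC) is the spline-integrated growth-curve area over the mean of the DMSO controls.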

[2] = test system: Pseudomonas 1 (Pseudomonas baetica)
Summary of the method: as §1

[3] = test system: Pseudomonas 2 (Pseudomonas vancouverensis)
Summary of the method: as §1

[4] = test system: Pseudomonas 3 (Pseudomonas mandelii)
Summary of the method: as §1

[5] = test system: Pseudomonas 4 (Pseudomonas peli)
Summary of the method: as §1

[6] = test system: Pseudomonas 5 (Pseudomonas baetica)
Summary of the method: as §1

[7] = test system: Pseudomonas 6 (Pseudomonas sp.)
Summary of the method: as §1

[8] = test system: Rhizobium 1 (Rhizobium herbae)
Summary of the method: as §1

[9] = test system: Serratia 1 (Serratia sp. 2015-2462-01)
Summary of the method: as §1

[10] = test system: Sphingomonas 2 (Sphingomonas sp.)
Summary of the method: as §1

Measured: relative growth

CC[C@H](C)C1O[C@]2(C=C[C@@H]1C)C[C@@H]1C[C@@H](C/C=C(\C)[C@@H](O[C@H]3C[C@H](OC)[C@@H](O[C@H]4C[C@H](OC)[C@H](NC)[C@H](C)O4)[C@H](C)O3)[C@@H](C)/C=C/C=C3\CO[C@@H]4[C@H](O)C(C)=C[C@@H](C(=O)O1)[C@]34O)O2 (stereo not given in full)
1.16: [6] | [9]
inactive: [2] 0.957 | [3] 0.971 | [4] 1.08 | [5] 0.98 | [7] 1.19 | [8] 0.8
active: [1] 0.605 | [10] 0.373

CC(C)N1C(=O)N(c2ccccc2)CS/C1=N\C(C)(C)C
inactive: [1] 0.883 | [2] 1.05 | [3] 0.977 | [4] 1.02 | [5] 0.937 | [6] 1.03 | [7] 1.07 | [8] 0.931 | [9] 0.962 | [10] 1.05

O=C1c2ccccc2C(=O)N1SC(Cl)(Cl)Cl
inactive: [1] 1.04 | [2] 1.05 | [3] 0.992 | [4] 1.01 | [5] 1.01 | [6] 1.06 | [7] 1.16 | [8] 1.01 | [9] 0.947 | [10] 0.999

CCCN(CCOc1c(Cl)cc(Cl)cc1Cl)C(=O)n1ccnc1
inactive: [1] 0.93 | [2] 1.07 | [3] 0.984 | [4] 1.02 | [5] 0.964 | [6] 0.997 | [7] 1.03 | [8] 0.949 | [9] 0.985 | [10] 0.993

CN(C)C(CSS(=O)(=O)O)CSS(=O)(=O)O
inactive: [1] 0.961 | [2] 1.14 | [3] 0.994 | [4] 1.08 | [5] 0.978 | [6] 1.04 | [7] 1.1 | [8] 0.931 | [9] 0.953 | [10] 0.893

CC1(C)C(C=C(Cl)Cl)C1C(=O)OC(C#N)c1cccc(Oc2ccccc2)c1 (stereo not given)
inactive: [1] 0.983 | [2] 0.942 | [3] 1.06 | [4] 1.06 | [5] 1.04 | [6] 1.02 | [7] 1 | [8] 1.15 | [9] 1.01 | [10] 1.03

COc1cccc(C(=O)NN(C(=O)c2cc(C)cc(C)c2)C(C)(C)C)c1C
inactive: [1] 0.981 | [2] 1.04 | [3] 1.01 | [4] 1.04 | [5] 0.987 | [6] 1.05 | [7] 1.12 | [8] 0.96 | [9] 0.934 | [10] 0.977

COCC(C)N(C(=O)CCl)c1c(C)csc1C (stereo not given)
inactive: [1] 0.925 | [2] 1.04 | [3] 0.974 | [4] 1 | [5] 0.962 | [6] 1.07 | [7] 1.15 | [8] 1.04 | [9] 0.939 | [10] 1.01

C#CCOc1ccc(CCNC(=O)C(OCC#C)c2ccc(Cl)cc2)cc1OC (stereo not given)
inactive: [1] 0.958 | [2] 0.979 | [3] 0.988 | [4] 1.02 | [5] 0.992 | [6] 0.985 | [7] 1.07 | [8] 1.06 | [9] 0.968 | [10] 1.13

CCCCC(C#N)(Cn1cncn1)c1ccc(Cl)cc1 (stereo not given)
inactive: [1] 0.947 | [2] 0.939 | [3] 0.943 | [4] 0.993 | [5] 0.927 | [6] 0.963 | [7] 0.907 | [8] 0.958 | [9] 0.973 | [10] 0.96

Cc1nc(N(C)C)nc(OC(=O)N(C)C)c1C
inactive: [1] 0.948 | [2] 1 | [3] 0.96 | [4] 0.978 | [5] 0.949 | [6] 0.991 | [7] 1.02 | [8] 1.22 | [9] 0.992 | [10] 0.968

CNC(=O)CSP(=S)(OC)OC
inactive: [1] 0.985 | [2] 0.984 | [3] 0.991 | [4] 1.02 | [5] 0.963 | [6] 1.02 | [7] 1.19 | [8] 1.05 | [9] 0.96 | [10] 1.07

ClC1C(Cl)C(Cl)C(Cl)C(Cl)C1Cl (stereo not given)
inactive: [1] 0.987 | [2] 1.04 | [3] 0.993 | [4] 0.99 | [5] 0.982 | [6] 1.04 | [7] 1.02 | [8] 0.826 | [9] 0.97 | [10] 0.949

CNC(=O)c1cc(C#N)cc(C)c1NC(=O)c1cc(Br)nn1-c1ncccc1Cl
inactive: [1] 0.944 | [2] 0.962 | [3] 0.986 | [4] 1.01 | [5] 0.976 | [6] 1.06 | [7] 1.06 | [8] 0.961 | [9] 0.982 | [10] 1.05

CN/C(=N\[N+](=O)[O-])NCc1cnc(Cl)s1
inactive: [1] 0.937 | [2] 1.1 | [3] 0.964 | [4] 1.01 | [5] 0.974 | [6] 1.03 | [7] 1.09 | [8] 0.902 | [9] 0.931 | [10] 0.945

COP(=S)(OC)Oc1ccc(SC)c(C)c1
inactive: [1] 0.975 | [2] 0.988 | [3] 0.973 | [4] 1.01 | [5] 0.957 | [6] 1.01 | [7] 1.01 | [8] 0.937 | [9] 0.998 | [10] 0.974

CCC(=O)Nc1ccc(Cl)c(Cl)c1
inactive: [1] 0.951 | [2] 1.04 | [3] 0.975 | [4] 0.984 | [5] 0.928 | [6] 1.01 | [7] 1.02 | [8] 0.817 | [9] 0.906 | [10] 0.927

CN1COCN(Cc2cnc(Cl)s2)/C1=N\[N+](=O)[O-]
inactive: [1] 0.974 | [2] 0.927 | [3] 1.03 | [4] 1.05 | [5] 0.996 | [6] 1.04 | [7] 1.1 | [8] 1.01 | [9] 0.99 | [10] 1.05

N#Cc1cc(Br)c(O)c(Br)c1
inactive: [1] 0.996 | [2] 1.06 | [3] 1.02 | [4] 1.09 | [5] 0.964 | [6] 1.05 | [7] 1.12 | [8] 0.751 | [9] 0.998 | [10] 1.06

CO/C=C(/C(=O)OC)c1ccccc1COc1cccc(C(F)(F)F)n1
inactive: [1] 0.929 | [2] 1.02 | [3] 0.958 | [4] 0.991 | [5] 0.97 | [6] 1.05 | [7] 1.11 | [8] 0.96 | [9] 0.966 | [10] 1

CO/C=C(/C(=O)OC)c1ccccc1Oc1cc(Oc2ccccc2C#N)ncn1
inactive: [1] 0.973 | [2] 1.07 | [3] 1.02 | [4] 1.06 | [5] 1.03 | [6] 1.03 | [7] 1.08 | [8] 0.967 | [9] 0.967 | [10] 1.09

CCOC(=O)CC(SP(=S)(OC)OC)C(=O)OCC (stereo not given)
inactive: [1] 1.01 | [2] 1.03 | [3] 1.05 | [4] 1.05 | [5] 1.04 | [6] 0.994 | [7] 1.09 | [8] 0.984 | [9] 1.01 | [10] 1.15

CC1COC(Cn2cncn2)(c2ccc(Oc3ccc(Cl)cc3)cc2Cl)O1 (stereo not given)
inactive: [1] 1.04 | [2] 1.06 | [3] 0.99 | [4] 1.06 | [5] 1.01 | [6] 1.03 | [7] 1.08 | [8] 0.952 | [9] 1.01 | [10] 1.06

CS(=O)(=O)c1cc(C(F)(F)F)ccc1C(=O)c1cnoc1C1CC1
inactive: [1] 1 | [2] 0.985 | [3] 1.02 | [4] 1.01 | [5] 1.02 | [6] 0.96 | [7] 0.911 | [8] 1.11 | [9] 1.06 | [10] 1.11

CC1=NNC(=O)N(/N=C/c2cccnc2)C1
inactive: [1] 1.05 | [2] 0.636 | [3] 1.03 | [4] 0.986 | [5] 0.986 | [6] 0.971 | [7] 0.931 | [8] 1.03 | [9] 0.937 | [10] 1.03

Cc1cc(C)c(C2=C(OC(=O)CC(C)(C)C)C3(CCCC3)OC2=O)c(C)c1
inactive: [1] 0.977 | [2] 1.1 | [3] 1.12 | [4] 1.09 | [5] 1 | [6] 1.03 | [7] 1.2 | [8] 0.937 | [9] 1.03 | [10] 1.01

N#Cc1sc2c(=O)c3ccccc3c(=O)c=2sc1C#N
inactive: [1] 1.03 | [2] 0.913 | [3] 0.929 | [5] 1.07 | [6] 0.962 | [7] 0.885 | [8] 1 | [9] 0.862 | [10] 1.01
active: [4] 0.887

CCOP(=S)(OCC)Oc1cc(C)nc(C(C)C)n1
inactive: [1] 0.91 | [2] 0.877 | [3] 1.01 | [4] 1.04 | [5] 0.919 | [6] 0.98 | [7] 1.12 | [8] 0.904 | [9] 0.958 | [10] 0.988

O=C(O)CNCP(=O)(O)O
inactive: [1] 0.991 | [2] 0.996 | [3] 0.994 | [4] 1.05 | [5] 0.979 | [6] 1 | [7] 1.1 | [8] 1.03 | [9] 1.01 | [10] 1.02
